The supplement of paper PMC7156485

System: HCC1569
Experiment: H1.0 immunofluorescence intensity relative to DMSO (% of DMSO); higher = stronger H1.0 induction, active = 140 or more
Settings: concentration: 10 µM; 24 h
How it was run: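 HCC1569 and TDF cells (800 per well, 384-well plates, RPMI with 10% FBS) were treated with compounds at 10 µM for 24 h at 37 °C, in triplicate. Cells were fixed in 3.7% formaldehyde and stained with a rabbit anti-H1.0 antibody, an AlexaFluor 647 secondary and DAPI; six fields per well were imaged at ×10. H1.0 nuclear intensity or cell number is expressed as percent of the plate DMSO control, taking the median of replicates. HCC1569 values were smoothed for positional effects.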
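Also: TDF is a line of transformed human dermal fibroblasts of mesenchymal origin.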

H1.0 immunofluorescence intensity, inactive:
COc1cc2ncc(-c3ccccc3)nc2cc1OC [Tyrphostin AG 1296] 111, O=C(O)c1ccc(NC(=O)[C@H](CC2CCCC2)n2cnc(C(F)(F)F)c2)nc1 106, O=C(CCCCCCc1ccccc1)c1ncc(-c2ccccn2)o1 [7-phenyl-1-[5-(2-pyridinyl)-1,3-oxazol-2-yl]-1-heptanone] 107, CC12C=Cc3occc3C1CCC13CC(=O)C(CCC12)C3 (stereo not drawn) [16-Oxokahweol] 99.3, CCC1(c2ccccc2)C(=O)NCNC1=O [Primidone] 102, CC1(C)CC1C(=O)NC(=CCCCCSCC(N)C(=O)O)C(=O)O (stereo not drawn) [Cilastatin] 119, O=C1c2c(O)cc(O)cc2OC(c2ccc(O)c(O)c2)C1O (racemic) 103, CCCNCC(O)COc1ccccc1C(=O)CCc1ccccc1.Cl (stereo not drawn) [Propafenone hydrochloride] 102
